From PubChem
S2 tox – Viability Counterscreen for Primary qHTS for Inhibitors of ATXN expression; S2 cells (HEK-293 line with an ATXN2-luciferase reporter) viability, CellTiter-Fluor protease fluorescence, 24 h; Potency, µM (highest dose often 56.7 µM), usual class: cytotoxic; 400,000 tested, 0.49% active; further: nearly all actives have a fitted effect of over 40% in size
DT40 TDP1 CPT – qHTS for Inhibitors of human tyrosyl-DNA phosphodiesterase 1 (TDP1): qHTS in cells in presence of CPT; chicken DT40 Tdp1-/-;hTDP1 cells + 20 nM CPT, ATP luminescence, 48 h; Potency, µM (doses to about 46.2 µM), actives largely listed as inhibitors; 420,000 tested, 12% active; AID 686979, 2013; further: nearly all actives have a fitted effect of over 55% in size
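Chicken DT40 Tdp1-/- cells complemented with human TDP1, 400 cells/well, exposed to compounds plus 20 nM camptothecin for at least 48 h at 37 C; viability read as ATP content by CellTiter-Glo luminescence.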
TGFb SMAD3 inh – qHTS for Inhibitors of TGF-b; 410,000 tested, 1.2% active; Potency, µM (top dose mostly 46.1 µM), usual class: inhibitors; HepG2 CAGA-GFP TGF-b/SMAD3 reporter, GFP fluorescence, 18 h; TGF-beta stimulated, 500 pg/mL final; further: nearly all actives have a fitted effect of over 65% in size
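Using HEPG2 CAGA-GFP reporter cells at 1000 cells/well, we pinned test compounds, stimulated with recombinant TGF-beta (500 pg/mL final) and measured total well GFP after 18 h.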
HepG2 viability – qHTS for Inhibitors of TGF-b: Cytotox Counterscreen; HepG2 CAGA-GFP viability, ATP luminescence, 18 h; AID 588856, 2011; Potency, µM (top dose mostly 46.1 µM), hits mostly cytotoxic; 410,000 tested, 0.76% active
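CellTiter-Glo luminescence gave cytotoxicity after 18 hours at 37 degrees C. The cells were HepG2 CAGA-GFP in 1% FBS DMEM, stimulated with 500 pg/mL TGF-beta after compound addition. %Activity was normalised to no-cell wells (complete cell-killing) and DMSO (no toxicity), and curves were fitted and classified.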
TDP1 cell noCPT – qHTS for Inhibitors of human tyrosyl-DNA phosphodiesterase 1 (TDP1): qHTS in cells in absence of CPT; DT40 Tdp1-/- hTDP1 cells, no CPT, ATP luminescence, 48 h; Potency, µM (highest dose often 46.2 µM), hits mostly inhibitors; 420,000 tested, 15% active; AID 686978, 2013; further: nearly all actives have a fitted effect of over 55% in size
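A cellular qHTS used chicken DT40 cells lacking endogenous Tdp1 but carrying stably transfected human TDP1. Compounds were applied without camptothecin, and cell growth kinetics were judged by ATP-dependent luminescence after ≥48 hr.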
ATXN2 expr inh – Primary qHTS for Inhibitors of ATXN expression; HEK-293 ATXN2-luciferase reporter, luminescence, 24 h; Potency, µM (doses to about 57 µM), most hits filed as inhibitors; 360,000 tested, 0.72% active; AID 1745845, 2022; further: nearly all actives have a fitted effect of over 55% in size
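qHTS (up to 57 uM final) was run with 24 h compound exposure of reporter cells at 37 °C. Each well was multiplexed: SteadyGlo luminescence measured ATXN2-luciferase expression after a fluorogenic Gly-Phe-AFC viability readout (25 uM final).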
Hits are given with their value; . = inactive; ? = inconclusive; / = not tested or not shown; ! = a repeat was not active; [ ] = another dose, or the depositor's remark. Hits are enriched below; roughly 17% of the tested compounds scored in any of these assays. The call rests on the fitted dose curve; in most records, active means well fitted curve in the direction sought with a large enough effect; inconclusive means small, poorly fitted or top-dose-only effect, or another doubt; inactive means no such curve, though single readings can be large; an effect the other way counts as inactive or inconclusive.

SMILES	S2 tox	DT40 TDP1 CPT	TGFb SMAD3 inh	HepG2 viability	TDP1 cell noCPT	ATXN2 expr inh
Cc1ccc(C(=O)NCCN(C)C)c(C)c1	?	.	.	.	.	.
Cc1ccc2nc(Nc3ccc(C)c(C)c3)c3nncn3c2c1	.	?	.	.	21µM	.
Cc1cc(C(=O)N(Cc2cc3cc4c(cc3nc2N2CCOCC2)CCC4)CC2CCCO2)c(=O)[nH]c1C (stereo unspecified)	.	.	/	/	.	/
COC(=O)c1cc(OC)c(OC)cc1NC(=O)c1ccc(C)o1	?	14.6µM	?	.	18.4µM	.
COc1cc(C(=O)Nc2cc(S(=O)(=O)N3CCOCC3)ccc2N2CCOCC2)ccc1OC(F)F	?	.	.	.	.	/
COc1ccccc1N1CCN(C(=O)Nc2cn(CC(C)C)c(=O)c3ccccc23)CC1	.	?	.	.	?	.
CCc1noc(C)c1C(=O)OCC(=O)NCc1ccccc1	.	.	.	.	.	/
CC(=O)c1ccc(N2CCN(S(=O)(=O)c3ccc4[nH]c5c(c4c3)CCCC5)CC2)cc1	.	?	?	.	25.9µM	.
COc1ccc(Cc2ccccc2C(=O)O)cc1	.	.	.	.	.	.
CC(=O)Nc1ccc(-c2ccnc3c2CC(C(=O)Nc2cccc(C(C)=O)c2)O3)cc1 (stereo unspecified)	.	?	.	.	14.6µM	.
Cc1ccc(S(=O)(=O)Nc2cc(C)c(O)c(Sc3n[nH]c(C)n3)c2)cc1	/	18µM	.	.	?	.
O=[N+]([O-])c1cc(S(=O)(=O)C(F)(F)F)ccc1N1CCN(c2ccccc2)CC1	.	?	.	.	16.4µM	.
Cc1nn(-c2cccc(C(F)(F)F)c2)c(=O)c2ccccc12	?	.	.	.	.	.
O=C(C1=C[C@H](c2csc3ccccc23)C[C@H](OCc2ccc(CO)cc2)O1)N1CCOCC1	.	?	.	.	?	.
COc1ccccc1CNCC(O)(c1ccc(F)cc1)c1ccc(F)cc1	?	18µM	?	.	13µM	/
CCOC(=O)c1cc(C)n(CC2CCC(C(=O)Nc3cccc(C(C)=O)c3)CC2)c1C (stereo unspecified)	/	23µM	14µM	.	26µM	/
Cc1nc(-c2ccc(Cl)cc2)sc1CCNC(=O)c1ccc(C(F)(F)F)cc1	.	8.2µM	.	.	12µM	.
Cc1c(C(=O)O)oc2c1-c1nn(Cc3ccccc3Cl)cc1CC2	/	.	/	.	?	/
